# PME-1 primary: PME-1 (human) inhibition; Q9Y570; recombinant PME-1, FP-Rh probe fluorescence polarization; inhibition, % at 5.9 µM; hit rate 0.53% among 320,000;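 active means inhibition above the campaign mean of all compounds plus 3 SD, cut at about 26% in these data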;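 further: competitive labeling of PME-1 active site by serine hydrolase directed probe; 0% = PME-1 with DMSO and 100% = wells lacking PME-1 enzyme; inhibitors block probe labeling so polarization falls and inhibition rises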
# Target sequence (Q9Y570 whole entry, looked up): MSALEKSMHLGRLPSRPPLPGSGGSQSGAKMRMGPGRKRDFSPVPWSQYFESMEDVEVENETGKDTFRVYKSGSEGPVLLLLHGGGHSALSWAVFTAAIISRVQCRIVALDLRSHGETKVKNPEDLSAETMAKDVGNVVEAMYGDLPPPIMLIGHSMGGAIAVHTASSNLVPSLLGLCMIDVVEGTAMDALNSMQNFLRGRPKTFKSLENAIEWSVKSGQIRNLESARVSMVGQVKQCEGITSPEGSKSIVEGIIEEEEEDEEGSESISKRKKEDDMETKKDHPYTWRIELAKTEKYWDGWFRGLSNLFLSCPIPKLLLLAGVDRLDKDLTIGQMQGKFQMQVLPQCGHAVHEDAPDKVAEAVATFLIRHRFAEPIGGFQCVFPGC
# pPAFAH FP inh: pPAFAH (human) enzyme inhibition; Q13093; recombinant pPAFAH, FP-rhodamine probe fluorescence polarization; hit rate 1.5% among 330,000; inhibition, % at 3.39 µM;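 active means inhibition above the mean inhibition across the screen plus 3 SD, cut at about 25% in these data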;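 further: inhibitors block binding of the rhodamine activity-based probe so polarization drops; 0% = enzyme with DMSO and 100% = wells lacking pPAFAH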
# PAFAH1B2 FP inh: inhibitors of human PAFAH1B2; recombinant PAFAH1B2, FP-rhodamine activity probe, fluorescence polarization; P68402; inhibition, % at 3.39 µM; hit rate 1.2% among 340,000;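 active means inhibition above the mean of all tested compounds plus 3 SD, cut at about 24% in these data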;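 further: 0% = enzyme with DMSO and 100% = wells lacking PAFAH1B2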
# Target sequence (P68402 whole entry, looked up): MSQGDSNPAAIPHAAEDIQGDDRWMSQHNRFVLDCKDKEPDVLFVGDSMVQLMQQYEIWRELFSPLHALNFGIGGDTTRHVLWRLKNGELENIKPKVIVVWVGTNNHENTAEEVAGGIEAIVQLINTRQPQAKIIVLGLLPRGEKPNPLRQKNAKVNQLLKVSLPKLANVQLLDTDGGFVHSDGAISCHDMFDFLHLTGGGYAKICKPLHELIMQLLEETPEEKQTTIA
# Fam108B inh: Fam108B inhibition, counter-screen for RBBP9 inhibitors. inhibition, % at 9.51 µM. hit rate 0.33% among 300,000. recombinant Fam108B, FP-Rh probe fluorescence polarization;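 active means inhibition above the screen mean inhibition plus 3 SD, computed separately per campaign, cut at about 18% in these data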;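 further: inhibitors lower polarization as less probe binds the enzyme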
# PAFAH2 inh: PAFAH2 (human) inhibition | Q99487 | hit rate 0.99% among 340,000 | recombinant PAFAH2, FP-rhodamine activity probe, fluorescence polarization | AID 492956 | inhibition, % at 3.39 µM;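 active means inhibition above the mean over all tested compounds plus 3 SD, cut at about 30% in these data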;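 further: inhibitors block probe labeling of enzyme so polarization drops; 0% = enzyme with DMSO and 100% = wells lacking PAFAH2 protein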
# PAFAH1B3 inh: blocks human PAF acetylhydrolase 1B catalytic subunit 3; inhibition, % at 3.39 µM; recombinant PAFAH1B3, FP-rhodamine probe, fluorescence polarization; Q15102; hit rate 0.28% among 340,000;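 active means inhibition above the screen-wide average of all tested compounds plus 3 SD, cut at about 25% in these data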;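 further: 0% = enzyme with DMSO only and 100% = wells lacking PAFAH1B3 protein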
# pPAFAH FP conf: pPAFAH (human) inhibition, confirmed | shares compounds with pPAFAH FP inh | recombinant pPAFAH, FP-Rh probe fluorescence polarization | inhibition, % at 3.39 µM | hit rate 72% among 2,300;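 active means mean inhibition of the triplicate above the hit cutoff set for the earlier primary screen, cut at about 25% in these data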;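 further: 0% = enzyme with DMSO and 100% = wells lacking pPAFAH enzyme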
# PAFAH2 FP conf: PAFAH2 (human) inhibition, confirmed; hit rate 65% among 2,300; AID 493030; recombinant PAFAH2, FP-rhodamine activity probe, fluorescence polarization; inhibition, % at 3.39 µM; shares compounds with PAFAH2 inh;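 active means mean inhibition over three repeats above a set limit taken from the earlier primary screen, cut at about 30% in these data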;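 further: inhibitor blocks binding of rhodamine activity probe so polarization falls; 0% = enzyme with DMSO and 100% = wells lacking PAFAH2 protein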
# An asterisk follows results filed as active; . = no result given. Only some compounds are listed: those with a hit (about 2.8% of all), similar ones and a draw of the others.
SMILES,PME-1 primary,pPAFAH FP inh,PAFAH1B2 FP inh,Fam108B inh,PAFAH2 inh,PAFAH1B3 inh,pPAFAH FP conf,PAFAH2 FP conf
O=C(NCc1ccccc1)c1ccc2c(=O)n(CC3CCCO3)c(=S)[nH]c2c1 (centres undefined),-1,0,6,0,-6,13,.,.
CNc1snc(C)c1C(=O)OC(C)C(=O)NCc1ccccc1 (centres undefined),.,.,3,.,-1,2,.,.
Cc1ccc(OCCC(=O)OCC(=O)NNC(=O)c2ccccc2)cc1,-3,22,-1,0,3,8,.,.
Cc1cccc(N2CCN(C(=O)c3ccccc3SCC(=O)N3CCCC3)CC2)c1C,-1,6,-3,.,-1,12,.,.
N/C(Cc1ccc([N+](=O)[O-])cc1)=N\OC(=O)c1ccc([N+](=O)[O-])cc1,-3,21,1,-3,7,4,.,.
Cc1cccc(C(=O)O/N=C(\N)CS(=O)(=O)c2ccccc2)c1,0,16,4,-4,44*,2,.,36*
COc1ccc(OC)c(/C=C/C(=O)OCC(=O)Nc2cccc(C(C)=O)c2)c1,-4,-2,0,-3,68*,-8,.,62*
O=C(NC1CC(=O)N(c2cccc(F)c2)C1)C(=O)c1c[nH]c2ccccc12 (centres undefined),-3,4,1,0,-2,5,.,.
O=C(COC(=O)c1ccc2ncsc2c1)Nc1cc([N+](=O)[O-])ccc1Cl,3,-2,-8,.,8,-11,.,.
COc1ccc(NC(=O)CN(C)C(=O)CCNC(=O)c2ccccc2OC)cc1,1,2,2,-1,3,1,.,.
COc1cccc(/C=C/C(=O)OCC(=O)Nc2cccc(S(=O)(=O)N(C)C)c2)c1,1,6,2,-5,69*,11,.,60*
CC(Oc1ccccc1)C(=O)N=C1SC2CS(=O)(=O)CC2N1c1ccccc1 (centres undefined),-2,2,1,1,0,10,.,.
CC(=O)Nc1ccc(OCC(=O)NCc2ccccc2)cc1,4,-2,-7,-1,-6,-4,.,.
O=C1C(=Cc2ccc(Br)o2)C(=O)c2ccccc21,-7,50*,9,55*,71*,18,66*,.
CCCCCCCCCCS(=O)(=O)N/N=C/c1ccc(O)cc1,-3,38*,3,-1,3,-5,44*,.
CC(=O)Nc1ccc(NC(=O)CCC(=O)OCC(=O)c2ccc(F)cc2)cc1,-4,0,2,2,-2,12,.,.
O=C(CCN1C(=O)/C(=C/c2ccco2)SC1=S)Nc1ccc(C(=O)O)c(O)c1,-25,40*,6,11,7,10,18,.
Cc1ccc(S(=O)(=O)N2CCC[C@H]2C(=O)OCC(=O)N2CCc3ccccc32)cc1,.,6,-4,.,0,3,.,.
Cc1ccc(S(=O)(=O)N2CCOCC2)cc1NC(=O)COC(=O)/C=C/c1ccc(F)cc1,.,2,0,.,53*,4,.,47*
COc1ccc(C(=O)c2ccsc2N)cc1,7,16,11,4,30*,9,.,0
CSc1ccc(S(=O)(=O)NCC(=O)OCC(=O)NCc2cccs2)cc1[N+](=O)[O-],1,9,-2,0,7,1,.,.
COc1cc([N+](=O)[O-])cc(/C=N/NC(=O)C(C)Nc2cccc3ccccc23)c1O (centres undefined),4,40*,8,8,2,14,59*,.
Cc1ccc(C)c(N2CCN(C(=O)Cc3ccc(NC4=NC5CS(=O)(=O)CC5S4)cc3)CC2)c1 (centres undefined),4,0,0,-3,-1,1,.,.
CCOC(=O)c1ccccc1NC(=O)CSc1ccc(-c2ccccn2)nn1,6,-6,-7,8,-7,3,.,.
O=C(COC(=O)CC1CCCC1)Nc1ccc(Cl)cn1,-1,19,1,.,50*,-6,.,38*
SMILES,PME-1 primary,pPAFAH FP inh,PAFAH1B2 FP inh,Fam108B inh,PAFAH2 inh,PAFAH1B3 inh,pPAFAH FP conf,PAFAH2 FP conf
COc1ccc(Cc2nnc(NC(=O)Cc3cccs3)s2)cc1OC,2,36*,0,16,15,10,17,.
O=C(NCc1ccco1)c1ccccc1NS(=O)(=O)c1ccc(Cl)s1,6,10,14,3,5,-1,.,.
Cc1c(N/C(=N/S(=O)(=O)c2ccc(Cl)cc2)c2ccccc2)c(=O)n(-c2ccccc2)n1C,4,82*,.,0,.,.,-7,.
COc1cc(NS(=O)(=O)c2ccc(Nc3nc(-c4cccc([N+](=O)[O-])c4)cs3)cc2)nc(OC)n1,9,47*,17,15,43*,16,69*,27
CCCC(=O)Nc1nc(C)c(-c2csc(Nc3ccccc3C)n2)s1,-7,10,-6,1,6,1,.,.
C[C@H](CO)N1C[C@H](C)[C@@H](CN(C)Cc2ccc(C(=O)O)cc2)Oc2c(cccc2N(C)C)C1=O,.,8,0,.,17,-3,.,.
Cc1ccc(-c2nnc(COC(=O)c3cccs3)o2)cc1,0,5,7,0,54*,-5,.,38*
O=C(NNc1ccccc1[N+](=O)[O-])Nc1ccc(Cl)c(Cl)c1,-5,-2,4,-13,-10,1,.,.
COc1ccc(Cl)cc1N(CC(=O)NCCSc1ccccn1)S(=O)(=O)c1ccccc1,2,4,0,2,8,5,.,.
CCCCCCOC(=O)c1ccc(OC(=O)c2cccnc2)cc1,-3,9,7,0,41*,-4,.,32*
CCC(CC)NC(=O)COC(=O)c1cc(Br)ccc1Cl,1,6,3,-3,33*,0,.,26
N#Cc1c(NC(=O)c2ccccc2Cl)n(Cc2ccccc2)c2nc3ccccc3nc12,12,38*,53*,12,64*,63*,35*,.
Cc1ccc(C)c(Sc2ccc(NC(=O)CCN3C(=O)NC4(CCCC4)C3=O)cc2)c1,-14,24,4,.,49*,-3,.,54*
CN(C)c1ccc(C(=O)OCC(=O)c2ccc[nH]2)cc1,.,7,2,.,68*,2,.,68*
O=C(O)c1ccccc1NS(=O)(=O)c1ccc(NN=Cc2cccc(Cl)c2)c([N+](=O)[O-])c1,.,66*,15,.,22,12,77*,.
CCOC(=O)c1cc(-c2ccc(F)cc2)n(CCC(=O)NC2CCN(Cc3ccccc3)CC2)c1C,0,40*,0,-4,9,-2,16,.
Cc1ccc(C)c(NS(=O)(=O)c2ccc3[nH]c(=O)oc3c2)c1,-9,42*,3,5,4,3,12,.

# Screening results as filed in PubChem BioAssay.
